Results with a measured potency or affinity are listed apart. Active and inactive are the calls of the source. No rule for the calls is given here.
Also: 0% is about no effect.

The conditions of the assay: Ebola virus entry assay, green fluorescence channel.
Regarding `CCC(C)(CN(C)C)OC(=O)c1ccccc1` (stereo not given), the efficacy is 37.4% (inactive).

Take `O=C1O[C@H](CO)[C@@H](O)[C@H](O)[C@H]1O`: the efficacy was 24.7% (inactive).

On to `CCOc1nc2cccc(C(=O)O)c2n1Cc1ccc(-c2ccccc2-c2nn[nH]n2)cc1`, for which the efficacy was 27.1% (inactive).

On to `Cc1c(N(C)CS(=O)(=O)O)c(=O)n(-c2ccccc2)n1C`, for which the efficacy is -26.4% (inactive).

For `CCCOC(=O)c1ccccc1`, the efficacy is 17.4% (inactive).

As to `COc1cc2c3cc1Oc1cc(ccc1O)C[C@@H]1c4c(cc(OC)c(O)c4Oc4ccc(cc4)C[C@@H]3N(C)CC2)CC[N+]1(C)C`, the efficacy is -16.5% (inactive).

For the compound `CC(C)(C)c1cc(C=O)cc(C(C)(C)C)c1O`, the efficacy is 23.6% (inactive).

Regarding `OC[C@H]1O[C@@H](Oc2ccc(O)cc2)[C@H](O)[C@@H](O)[C@@H]1O`, the efficacy was -11.6% (inactive).

Regarding `NCCNCCNCCN`, the efficacy is 15% (inactive).

Turning to `COc1ccc(C(=O)CC(=O)c2ccc(C(C)(C)C)cc2)cc1`, the efficacy was -14.9% (inactive).

With `O=C1OC(CCN2CCCCC2)OC1(c1ccccc1)c1ccccc1` (stereo not given), the efficacy is -23.4% (inactive).

In the case of `CC[C@]12CCCN3CCc4c(n(c5ccccc45)[C@@](O)(C(=O)OC)C1)[C@@H]32`, the efficacy was -18% (inactive).

Consider `O=C(O)CCCC[P+](c1ccccc1)(c1ccccc1)c1ccccc1`, for which the efficacy is 19.9% (inactive).

For `CC1(C)O[C@H]2CC(=O)OC[C@]23[C@H]2CC[C@@]4(C)[C@H](c5ccoc5)OC(=O)[C@H]5O[C@]54[C@]2(C)C(=O)C[C@@H]13`, the efficacy is -20.6% (inactive).

On to `O=C1OC2(c3ccccc31)c1cc(Br)c(O)c(Br)c1Oc1c2cc(Br)c(O)c1Br`, for which the efficacy is 23.8% (inactive).

For the compound `C/C(=N\O)[C@@H](C)NCC(C)(C)CN[C@H](C)/C(C)=N/O`, the efficacy was -29.3% (inactive).

Take `CCn1cc(C(=O)O)c(=O)c2cnc(N3CCNCC3)nc21`: the efficacy was -36.7% (inactive).

As for `COc1ccc(C2CNC(=O)C2)cc1OC1CCCC1` (stereo not given), the efficacy was -23.7% (inactive).

In the case of `C/C(=C(\CCO)SS/C(CCO)=C(\C)N(C=O)Cc1cnc(C)nc1N)N(C=O)Cc1cnc(C)nc1N`, the efficacy is -13% (inactive).

For `Nc1ccc(S(=O)(=O)NCc2ccccc2)cc1`, the efficacy is 27.6% (inactive).

Regarding `FC1(F)C(F)(F)C(F)(F)C2(F)C(F)(F)C(F)(F)C(F)(F)C(F)(F)C2(F)C1(F)F` (stereo not given), the efficacy is -14% (inactive).

For `O=C(c1ccccc1)c1ccccc1`, the efficacy was 10.2% (inactive).

Take `COc1cc2c(cc1OC)CN(C(=O)[C@H](C)N[C@@H](CCc1ccccc1)C(=O)O)[C@H](C(=O)O)C2`: the efficacy is -27.9% (inactive).

On to `CC(C)(C)CC(C)(C)c1ccc(OCCOCC[N+](C)(C)Cc2ccccc2)cc1`, for which the efficacy was -219% (inactive).

Consider `Cn1c([N+](=O)[O-])cnc1COC(N)=O`, for which the efficacy was 19.4% (inactive).

Consider `NC[C@H]1O[C@H](O[C@H]2[C@H](O[C@@H]3O[C@H](CO)[C@@H](O)[C@H]3O)C(O)[C@H](N)C[C@@H]2N)[C@H](N)[C@@H](O)[C@@H]1O` (stereo not given in full), for which the efficacy was -16% (inactive).

Regarding `CCCCCN(CCCOC)C(=O)C(CCC(=O)O)NC(=O)c1ccc(Cl)c(Cl)c1` (stereo not given), the efficacy is -27.8% (inactive).

On to `O=C(NCN1CCOCC1)c1cnccn1`, for which the efficacy was 22.2% (inactive).

On to `Cc1c(F)c(N2CCNC(C)C2)cc2c1c(=O)c(C(=O)O)cn2C1CC1` (stereo not given), for which the efficacy was -15% (inactive).

In the case of `Cc1cc(C)c(NC(=O)CN(CC(=O)O)CC(=O)O)c(C)c1Br`, the efficacy was 7.04% (inactive).

Regarding `O=c1cc[nH]c(=S)[nH]1`, the efficacy is 12.4% (inactive).

For `O=C(O)CNC(=O)c1ccccc1`, the efficacy is -32.2% (inactive).

As for `O=c1[nH]c(=O)n([C@H]2CCCO2)cc1F`, the efficacy is -34.9% (inactive).

As to `NC(=O)c1cccnc1`, the efficacy was -19.3% (inactive).

For the compound `Cc1cccc(C)c1OCC(=O)N[C@@H](Cc1ccccc1)[C@@H](O)C[C@H](Cc1ccccc1)NC(=O)[C@H](C(C)C)N1CCCNC1=O`, the efficacy is 20.6% (inactive).

For `C/C=C1\[C@H]2C=C(C)C[C@]1(N)c1ccc(=O)[nH]c1C2`, the efficacy was 25.8% (inactive).

`CCCCCCCCCCC[C@@H](C[C@@H]1OC(=O)[C@H]1CCCCCC)OC(=O)[C@H](CC(C)C)NC=O`: the efficacy was -27.6% (inactive).

`CC(C)=CCC1C(=O)N(c2ccccc2)N(c2ccccc2)C1=O`: the efficacy is -18% (inactive).

In the case of `C#C[C@]1(O)CC[C@H]2[C@@H]3CCC4=CC(=O)CC[C@@H]4[C@H]3CC[C@@]21CC`, the efficacy is 10.4% (inactive).

For the compound `O=C(CCCl)NCCc1ccccc1`, the efficacy is -10.7% (inactive).

(Values after PubChem BioAssay (NCATS).)
